Assay results: PubChem BioAssay AID1508600 (Functional Genomics Laboratory (NCATS/FGL), 2020)
The campaign covered roughly 53,000 sequences. About 3,700 (7%) were called active. Shown is part of a subset that was picked to be rich in actives. Unmarked numbers belong to inactive results.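 Rule for the calls: active = gene knockdowns whose robust z-score for IL-1 alpha signal is at least 2 or at most -2, so actives lie on both sides; inactive = the rest.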

Test: Components of the Cytosolic LPS Sensing Pathway: Gene Identification via Genome-wide siRNA Screen
Settings: RAW264.7 macrophages, IL-1a HTRF, actives lie on both sides, screened at 100 nM (by protocol), cells primed 5 h with Pam3CSK4 first
Description: Non-canonical inflammasome activation by cytosolic LPS is a critical component of the host response to Gram-negative bacterial infection, however we lack a comprehensive understanding of the cellular processes that control this pathway. Here we describe a genome-wide siRNA screen to identify genes regulating the mouse macrophage IL-1 alpha response to cytosolic LPS.
RAW264.7 cells were maintained in complete DMEM media, comprising DMEM with 4.5 g/L glucose, 10% FBS (Gemini Bio-Products, West Sacramento, CA), 2 mM Glutamine (Lonza) and 20 mM HEPES (Lonza), hereafter complete DMEM.
The RNAi screen was conducted in 384-well format using the Ambion Silencer Mouse Genome siRNA Library (#4391425), which consists of three unique, nonoverlapping, nonpooled siRNAs for each of 17,000 gene targets. siRNA reagents ([…]) were stamped into 384-well white flat-bottom microplates (Corning, 3570) using a Velocity11 VPrep liquid handling system (Agilent) integrated into a BioCel robotic platform (Agilent) in columns 1-22, leaving columns 23-24 empty for negative (Ambion, Negative control #1) and positive (mouse Casp4) controls, respectively. The median value of each plate's negative control column was used to normalize sample wells, and the positive control was used to assess transfection efficiency and assay performance.
Lipofectamine RNAiMAX Transfection Reagent ([…]; Invitrogen) was added in […] serum-free, antibiotic-free media to plate wells using a Thermo Scientific Matrix WellMate and Microplate Stacker. Plates were incubated for 45 min at room temperature to allow for the sufficient formation of siRNA-lipid complexes. Cells were seeded at a density of 1x10^4 cells per well in 20 microL media containing 20% (vol/vol) FBS without antibiotics. The final concentration of siRNA in each well was 100 nM. Cells were cultured for 48h at 37 degrees C in 5% CO2 before addition of […] of TLR ligand Pam3CSK4 for 5 hours. The medium was then removed, replaced with […] growth media and cell were transfected with […] of LipidA and TransIT-TKO (Mirus) for 24 hour. At the end of the LipidA treatment, […] of supernatant was transferred to a 384 Greiner Bio-one non-binding low volume plate and […] of IL-1a HTRF reagent (Cisbio, 62MIL1APEH) was added and incubated at room temperature overnight. The plates were read on an EnVision plate reader (PerkinElmer). Cell viability was measured by adding 20ul Cell Titer Glo to the original plate and running a luminescence read on the EnVision. The quantified IL-1a signal for each siRNA gene-targeted well was divided by the median of the negative control wells and multiplied by 100 to achieve a negative control normalized value for each well/siRNA. This normalized value was then used to generate a robust z-score by first taking the log of each value and then by subtracting the median and dividing by the […].

Sequence | z-score
GGGUGUACCUUAUGUAUUATT against Prpf4 | 1.03
CCCUUUACAUUACUCUAGCTT against Olfr715 | 0.141
GGACAAAGAAACUCAUAGGTT against A530021J07Rik | 0.737
GGUGCACUCUGUCAGUUCATT against Col27a1 | -0.352
GGUUUGUUUUACAAAAUGCTT against Zdhhc5 | 0.37
CGAAGAUAUUACUAUUCUGTT against Lama2 | 1.65
GCACCUCAAAAGAAUUCAUTT against Septin10 | 1.42
GGCGAUAGACGAGUAUCAGTT against Aida | 0.41
GAAGCUGUCCAAGUACGAGTT against Atoh7 | -0.299
GCUCAAAGGACCUCUGAGCTT against Slc29a2 | -1.28
GGAGGUAAAAGAUGAGAAATT against Plekho1 | 1.57
CCACACCAGAGGUCUUUGATT against Pde4dip | -1.74
GGAAAUUUUUUCCUUUCCUTT against Olfr211 | -0.638
GCUUUCGGUGGAUUCCUUATT against Rars2 | -0.714
GGUCUUCAGAUAAUCUUCCTT against Brinp1 | 1.91
GGAAAGGCUCAAUGAGAGCTT against Nipa2 | -3.3 (active)
CCACGUAGGUAAGUGUAGGTT against Oard1 | 0.81
GGCUAUCUACAAAAUGGUGTT against Vsnl1 | -1.31
GGAAAUCCAUGAGAAGGUGTT against Ctbp2 | 0.732
CGCACAAGUGCUUGAGUUATT against Ccdc151 | 1.03
CCGUGAUCCCUUUUCACCATT against 6030445D17Rik | -2.26 (active)
GCUCUCAUUAGCAUUAUCGTT against Gria1 | 0.21

Sequence | z-score
GGAAAUUGGUCCAGUUAUUTT against Magee1 | 1.37
GGCUUAACAGAGAAACACCTT against Lrrc49 | 0.563
GGGUUAGGUUGGGAUGGAUTT against Ccnd3 | -0.466
GGCCUGUAUUCUGCUCUGUTT against Olfr341 | 0.0576
GGUAUUGAAAUGGAAAAGGTT against D6Wsu163e | -1.2
CCGGGUCAGGACAAUUCAUTT against Hsd17b1 | 1.87
GGUGUCUGAUGAUGAAUAUTT against Cnnm3 | 0.322
GGAAGUUCGAUGUUCCUAGTT against Cep85 | 0.779
GCAAAACUUGGAACGAUUUTT against Ddx1 | 0.153
GGAGUAGUAGCUGAAUUUGTT against Abcc3 | 0.317
GGCCCAAGGAUCAAUUUAUTT against Zup1 | 0.914
GCGAUGUCAAUCAAUUCUGTT against Gpr37l1 | 0.513
GGGUGAAAAGCAUUUCUGUTT against Actrt3 | 0.583
GGGUGCAGUGGAGUCUAUUTT against Smc1a | -1.31
GGGCACCUAUUCAGAUACCTT against Map2 | 0.685
GGGCAUGUGAUAGAACAAUTT against Stoml1 | -0.701
GGCCUAUUGUAAAAACCCATT against Taf1b | -2.56 (active)
CGUGAACUUUCAGAGCAGGTT against Rrp36 | 0.124
GCUGUAAUGCUAAUGACAUTT against Gpr22 | 1.23
GGCUAUAAUGAACCAGCUGTT against Ubr3 | -0.208
GGCAAGCUUCCAGAUCGAATT against Adam23 | 0.0113
CCAUCGUCCAAAGUACAUGTT against Rbp4 | -1.39

Sequence | z-score
UGGUGAAUACCAGUCUAAUTT against Tnfrsf23 | 0.0551
GCAACGUGAAACAUAUUCUTT against Cpb1 | 1.69
GGGUUAGGAUACCUCGACUTT against Arnt2 | -2.5 (active)
CCCAAGGUCCAGUUUGAUGTT against Mettl17 | -2.42 (active)
GGAAGACACUGGUUUCCAATT against 1700067P10Rik | 2.62 (active)
GUUUCCAUAUCCUUUAAGUTT against Lilr4b | 1.23
GGAAGUUUGCUCAAUCUCATT against Jarid2 | 1.12
GGAAUACCAGGCCUUCCUUTT against B4galnt1 | -0.886
GGGCUAAAGUUGAUAAUAATT against Psmc3 | -2.02 (active)
CCCUGUAUAUAUGAUGACATT against Ldhd | -1.83
GGACUUCUUCUUGUACAACTT against Capn3 | 1.03
GGCUGGUAUCUUUCAGAGUTT against Cox6c | 2.2 (active)
GCUUUACUCCAGAUGGAUCTT against Chaf1b | 3.23 (active)
CGGUUUCUUACCAGCAAUUTT against Mgmt | -0.237
CCAGAUUGUGUUCACGAUGTT against Rasgrf2 | 0.888
CCAACGCGCACGGCCGCGCTT against Tmem158 | -0.359
AGGCACGUCUGAUUGCAUGTT against LOC432823 | 0.578
GGCUCCACACGAUUGUUAGTT against Gne | -0.0134
GGAACGUGUUCAAAAGAGUTT against Sos1 | 2.22 (active)
CGAGCACUAUUUUGGAUUATT against Usp12 | 0.0102
UGAGGAGAGUUUCCGAGUGTT against H2-Q6 | -0.0985
GGUUUUAAAGCAAUGAGCATT against Olfr995 | -1.2

Sequence | z-score
GGAAACCUUUUCAUUAACATT against Il23r | 0.138
GGUGAUGAAGAGGUUCCCUTT against Fzd4 | -0.868
GGAGAAGGGCUUUUCUGUUTT against Gbp5 | -0.729
GCUGAAGACCGACUACAAGTT against Cnih1 | 0.569
GGCUUUUCUAGUUCCUCAATT against Pdzd7 | -2.01 (active)
GCUCCUACAAAACAUCCGATT against A130079P16Rik | -2.12 (active)
GGAAAGAAGGUGAACAACATT against Phax | 1.96
GGGACUGUAAUACCAUGAUTT against Rnase10 | 0.0343
GGACCUAUAGUUCAACAAGTT against Pcf11 | 1.08
GGCUCUCUGAGGAUUCGAATT against 4930544M13Rik | -0.209
CGUGUGAAGUAAAGAUGUUTT against Mrpl57 | 0.212
GGAGAACAACAGUAAUUACTT against Reps2 | -1.28
GGCAUGGACAUUGAUGACATT against Dnajb1 | -0.834
GGAGUGCAUGACUCAGCUUTT against Olfr926 | -1.54
CGAAUGGCUAUCAGUGAGGTT against Tbc1d20 | -1.04
CGGAUUAGAAGAGCCAAACTT against Cd59b | 0.352
GGGAAAUUAUUACCAAAAGTT against N4bp1 | -0.83
GCCUAUUGUAGUGUUACAUTT against Cyp2c67 | -0.887
CGAAAGCAUUGCCUACUUUTT against Anks3 | 0.843
GGAGGUCCAGGAUUUUAUATT against Styk1 | 1.12
GCUUCUGUUCGUUACGUCCTT against Ndufc2 | 2.55 (active)
GGAUUUAUCCUGGUGACUUTT against Cox20 | 2.49 (active)

Sequence | z-score
GCGAUUCUGUAAAGAGCGCTT against Nme1 | 1.9
GGAAAUCCAUCGUUAUUCUTT against Abca8a | 2.08 (active)
GCCGGGACCAUGAUUAUAGTT against Rbm10 | 2.7 (active)
GGAUGUACACAGAAGGCCATT against Sucnr1 | 3.47 (active)
GGCAUUCCCAGUCGUAAAGTT against Kctd3 | -1.1
GGAGUUUUUAUUCAAGGAATT against Slc35b3 | -1.07
GGCAAUGUCUUCUCCAAUATT against Dedd | -0.652
GGUUGUUCAUGAGCCGAACTT against Rpl18 | -0.0641
GGUUAGGCACAAAUAAGUUTT against B230206H07Rik | 1.08
GGAGAGACCAGAAUGGUAUTT against Fbxw21 | -1.12
GGACAUUUCUAUGUCUUUGTT against Cpt2 | 3.35 (active)
GCAACAAAAGGCCUAAUCATT against 4930550C14Rik | -1.74
CGUUUAUUGUAACCAGAAUTT against Fam168b | 0.263
GGAAUACAUCGAGUAUCUCTT against Xab2 | -1.43
GGUGCUCACGUUUUUCUUATT against B3galnt1 | 0.348
GGAGCAGAUACCCUAGCCUTT against Mtx1 | 0.698
GGCAUUGACAUCAUGUACUTT against Agxt | 1.1
GCCCUCAACCAUAAUUCAATT against Zscan21 | 2.15 (active)
CCCAUUACGCAAAUUGUUCTT against Rin3 | -2.31 (active)
GCAUGGAGAUUCUGUGCGGTT against Trim45 | -1.13
